Test results taken from the supplement of paper PMC8728848.
Many of the other results were omitted from the sample, so the strongest signals are more common in it than they were.

Tests used:
Assay in all cases: glycan array binding signal (z-score within array); higher = stronger binding
Conditions in all cases: glycan notation: IUPAC condensed, linker removed
[1] = biological target: GlcNAc(b1-3)[GlcNAc(b1-6)]GlcNAc(b1-4)GlcNAc
Method in brief: (§1)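 Columns mapping to the same glycan were averaged after glycan names were converted to IUPAC-condensed notation. The data come from 3228 arrays in the Consortium for Functional Glycomics database, limited to those with an available protein sequence. Binding is reported as a within-array Z-score averaged across arrays of one protein sequence and across linkers.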

[2] = biological target: GlcNAc(b1-4)[GlcNAc(b1-6)]GalNAc
Method in brief: as §1

[3] = biological target: GlcNAc6S(b1-3)Gal(b1-4)GlcNAc
Method in brief: as §1

Man(a1-2)Man(a1-3)Man = biological target: Man(a1-2)Man(a1-3)Man
Method in brief: as §1

[4] = biological target: Man(a1-2)Man(a1-3)[Man(a1-2)Man(a1-6)]Man(a1-6)[Man(a1-2)Man(a1-2)Man(a1-3)]Man
Method in brief: as §1

[5] = biological target: Man(a1-3)[Man(a1-6)]Man(a1-6)[Man(a1-2)Man(a1-3)]Man(b1-4)GlcNAc(b1-4)GlcNAc
Method in brief: as §1

[6] = biological target: Man(a1-3)[Man(a1-6)]Man(a1-6)[Man(a1-3)]Man(b1-4)GlcNAc(b1-4)GlcNAc
Method in brief: as §1

[7] = biological target: Neu5Ac(a2-3)Gal(b1-3)GlcNAc
Method in brief: as §1

[8] = biological target: Neu5Ac(a2-3)Gal(b1-4)GlcNAc(b1-3)Gal(b1-4)GlcNAc(b1-3)Gal(b1-4)GlcNAc(b1-2)Man(a1-3)[Neu5Ac(a2-3)Gal(b1-4)GlcNAc(b1-3)Gal(b1-4)GlcNAc(b1-3)Gal(b1-4)GlcNAc(b1-2)Man(a1-6)]GalNAc
Method in brief: as §1

[9] = biological target: Neu5Ac(a2-3)Gal(b1-4)GlcNAc(b1-3)Gal(b1-4)GlcNAc(b1-3)GalNAc
Method in brief: as §1

[10] = biological target: Neu5Ac(a2-3)Gal(b1-4)[Fuc(a1-3)]GlcNAc(b1-3)GalNAc
Method in brief: as §1

Neu5Ac(a2-6)Gal = biological target: Neu5Ac(a2-6)Gal
Method in brief: as §1

[11] = biological target: Neu5Ac(a2-6)Gal(b1-4)GlcNAc(b1-3)Gal(b1-4)GlcNAc(b1-3)Gal(b1-4)GlcNAc
Method in brief: as §1

[12] = biological target: Neu5Ac(a2-6)Gal(b1-4)GlcNAc(b1-3)Gal(b1-4)GlcNAc(b1-3)Gal(b1-4)GlcNAc(b1-2)Man(a1-3)[Neu5Ac(a2-6)Gal(b1-4)GlcNAc(b1-3)Gal(b1-4)GlcNAc(b1-3)Gal(b1-4)GlcNAc(b1-2)Man(a1-6)]GalNAc
Method in brief: as §1

[13] = biological target: Neu5Ac(a2-6)Gal(b1-4)GlcNAc(b1-3)Gal(b1-4)GlcNAc(b1-6)[Gal(b1-3)]GalNAc
Method in brief: as §1

[14] = biological target: Neu5Ac(a2-8)Neu5Ac(a2-3)Gal(b1-3)GalNAc(b1-4)[Neu5Ac(a2-8)Neu5Ac(a2-3)]Gal(b1-4)Glc
Method in brief: as §1

[15] = biological target: Neu5Ac(a2-8)Neu5Ac(a2-8)Neu5Ac(a2-3)[Gal(b1-3)GalNAc(b1-4)]Gal(b1-4)Glc
Method in brief: as §1

[16] = biological target: Neu5Ac(b2-6)Gal(b1-4)GlcNAc
Method in brief: as §1

[17] = biological target: Neu5Gc(a2-3)Gal(b1-4)GlcNAc
Method in brief: as §1

B1: ECA (Erythrina cristagalli), P83410 (protein)
chain: VETISFSFSEFEPGNDNLTLQGAALITQSGVLQLTKINQNGMPAWDSTGRTLYTKPVHMWDSTTGTVASFETRFSFSIEQPYTRPLPADGLVFFMGPTKSKPAQGYGYLGVFNNSKQDNSYQTLAVEFDTFSNPWDPPQVPHIGIDVNSIRSIKTQPFQLDNGQVANVVIKYDAPSKILHVVLVYPSSGAIYTIAEIVDVKQVLPDWVDVGLSGATGAQRDAAETHDVYSWSFQASLPE
glycan array binding signal (z-score) [1]: -0.277
glycan array binding signal (z-score) [2]: -0.228
glycan array binding signal (z-score) [3]: -0.243
glycan array binding signal (z-score) (Man(a1-2)Man(a1-3)Man): -0.285
glycan array binding signal (z-score) [4]: -0.091
glycan array binding signal (z-score) [5]: 1.29
glycan array binding signal (z-score) [6]: -0.177
glycan array binding signal (z-score) [7]: -0.269
glycan array binding signal (z-score) [8]: 7.35
glycan array binding signal (z-score) [9]: -0.407
glycan array binding signal (z-score) [10]: 0.567
glycan array binding signal (z-score) (Neu5Ac(a2-6)Gal): -0.208
glycan array binding signal (z-score) [11]: -0.578
glycan array binding signal (z-score) [12]: 5.2
glycan array binding signal (z-score) [13]: 0.104
glycan array binding signal (z-score) [14]: -0.352
glycan array binding signal (z-score) [15]: 0.194
glycan array binding signal (z-score) [16]: -0.088
glycan array binding signal (z-score) [17]: -0.327
